One test concerns CASKI. Description: Primary qHTS to identify gynecologic anti-cancer compounds using libraries of approved drugs and bioactive compounds (AID 1345084). Note: % is set by controls: 0 for no effect and ±100 for the full control effect; nearly all actives have a fitted effect of over 55% in size. To be noted: Gynecologic cancer cell panel viability, ATPlite luminescence, 48 h; series mostly up to 57.5 µM. The method, boiled down:
(§1)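 Luminescence from the ATPlite ATP-monitoring reagent indicates viable cell number; lower signal means cytotoxicity. Cells received compound 16 h after seeding and were exposed for 48 h across five concentrations.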
For orientation: qHTS replaces the single test concentration by a dilution series.

The next test concerns Es-2. The test is described as above. To be noted: Gynecologic cancer cell panel viability, ATPlite luminescence, 48 h; series mostly up to 57.5 µM. The method, boiled down: as §1
A general note: Cellular ATP, detected with luciferase, serves as a proxy for viable cell number.

A further test relates to HeLa. Described as above. To be noted: Gynecologic cancer cell panel viability, ATPlite luminescence, 48 h; series mostly up to 57.5 µM. The method, boiled down:
as §1

The test system of the next test is Hek293T. Described as above. To be noted: Gynecologic cancer cell panel viability, ATPlite luminescence, 48 h, control line for the selectivity index; series mostly up to 57.5 µM. The method in brief:
as §1

The test system of a further test is JEG-3. The test is described as above. To be noted: Gynecologic cancer cell panel viability, ATPlite luminescence, 48 h; series mostly up to 57.5 µM. The method, boiled down:
as §1

The test system of another test is OV90. The test is described as above. To be noted: Gynecologic cancer cell panel viability, ATPlite luminescence, 48 h; series mostly up to 57.5 µM. The method in brief:
as §1

The subject of the next test is PA-1. The test is described as above. To be noted: Gynecologic cancer cell panel viability, ATPlite luminescence, 48 h; series mostly up to 57.5 µM. The method in brief:
as §1

Another test deals with SKOV3. The test is described as above. To be noted: Gynecologic cancer cell panel viability, ATPlite luminescence, 48 h; series mostly up to 57.5 µM. The method, boiled down:
as §1

The subject of another test is Tov-21-G. Described as above. To be noted: Gynecologic cancer cell panel viability, ATPlite luminescence, 48 h; series mostly up to 57.5 µM. The method, boiled down: as §1
The test system of another test is Tov112D. The test is described as above. To be noted: Gynecologic cancer cell panel viability, ATPlite luminescence, 48 h; series mostly up to 57.5 µM. The method, boiled down:
as §1

Test [1] can be described thus: Drug repurposing screens with cells derived from glioblastoma tumor samples (AID 1345199). For activity, negative = cell killing: % is set by controls: 0 for no effect and ±100 for the full control effect. Note: nearly all actives have a fitted effect of over 40% in size. Note: potency is the fitted concentration of half-maximal effect. To be noted: GBM patient neurospheres viability, ATP luminescence, 48 h. The method in brief: (§2)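 Four patient lines of CD133+ GBM neurospheres were screened at several concentrations; hits were retested in those lines plus three slower-growing GBM lines, using 48-hour treatment and ATP-based viability.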

For the next test, the system named is astro. The description is as above. To be noted: viability, ATP luminescence, 48 h; series mostly up to 45.9 µM. The method in brief: as §2
For test [2], the target named is Nuclear receptor subfamily 1 group I member 2 (Rattus norvegicus) (UniProt Q9R1A7). Briefly: qHTS assay for small molecule activators of the rat pregnane X receptor (rPXR) signaling pathway (AID 651751; call rule not given here; note: 0% is about no effect). To be noted: rPXR reporter cells, luciferase (One-Glo), 24 h.
Test [3] is described as follows: qHTS assay for small molecule activators of the human pregnane X receptor (PXR) signaling pathway (AID 720659; call rule not given here; note: 0% is about no effect).
The mark [4] stands for this setting: at 45.9 µM (top of the series), tumour line B.
The mark [5] stands for this setting: at 45.9 µM (top of the series), tumour line D.
[6] abbreviates: at 46 µM (top of the series), tumour line A.
Where [7] appears, read: at 46.1 µM (top of the series), tumour line C.
Setting [8] is: at 20 µM (top of the series), tumour line C.
Setting [9] is: at 21.2 µM (top of the series), tumour line B.
The mark [10] stands for this setting: at 21.2 µM (top of the series), tumour line D.
Setting [11] is: at 21.3 µM (top of the series), tumour line A.

Molecules are shown by their SMILES. Values joined by “and” are separate entries in the source; they are usually repeats but may differ in a detail not shown here. Equal entries are not always repeated. Unmarked numbers belong to inactive results. Records with an inconclusive call do not appear. Where a structure was tested more than once in an assay, its records may differ in their call. Active and inactive are the calls of the source. Unless noted, calls come from the whole dose curve; as a rule, active = well fitted curve in the direction sought with a large enough effect; inconclusive = small, poorly fitted or top-dose-only effect, or another doubt; inactive = no such curve, though single readings can be large; an effect the other way counts as inactive or inconclusive.

Sequence of Nuclear receptor subfamily 1 group I member 2 (Rattus norvegicus) (Q9R1A7 whole entry, looked up): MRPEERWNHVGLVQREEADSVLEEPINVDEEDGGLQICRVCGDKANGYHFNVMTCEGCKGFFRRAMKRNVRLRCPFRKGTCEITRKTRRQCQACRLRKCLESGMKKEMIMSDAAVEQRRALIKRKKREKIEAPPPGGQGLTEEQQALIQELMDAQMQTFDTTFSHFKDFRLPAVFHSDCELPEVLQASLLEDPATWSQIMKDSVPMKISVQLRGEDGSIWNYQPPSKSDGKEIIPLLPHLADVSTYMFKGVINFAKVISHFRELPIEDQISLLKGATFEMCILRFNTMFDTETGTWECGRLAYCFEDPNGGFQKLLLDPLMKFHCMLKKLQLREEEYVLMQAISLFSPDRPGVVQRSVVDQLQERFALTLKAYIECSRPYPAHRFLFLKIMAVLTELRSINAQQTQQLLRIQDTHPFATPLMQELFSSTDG

Consider `COc1ccc2[nH]cc(CCNC(C)=O)c2c1`, for which the Potency entry in the test with CASKI, in the test with Es-2, in the test on HeLa, in the test on Hek293T, in the test on JEG-3 and with OV90 was “inactive” throughout. The Potency result in the test with PA-1, in the test with SKOV3, in the test on Tov-21-G, in the test with Tov112D and in the test on astro was “inactive” in each case. Besides, the activity, negative = cell killing in test [1] (setting [4]) was -3.86%; in [1] (setting [5]), 3.96%; in [1] (setting [6]), -18.9%; in test [1] (setting [7]), -11.3%. In [2], the max response is 3.19% and 0.0273% and 3.25%. Besides, the compound was classed as inactive in test [3].
Turning to `CC1COc2c(N3CCN(C)CC3)c(F)cc3c(=O)c(C(=O)O)cn1c23` (configuration not stated), the Potency entry in the test on CASKI, in the test on Es-2, with HeLa, in the test on Hek293T, in the test on JEG-3 and with OV90 was “inactive” in each case. The Potency entry with PA-1, in the test with SKOV3, in the test with Tov-21-G, in the test on Tov112D and in the test on astro was “inactive” each time. Also, the activity, negative = cell killing in [1] (setting [4]) is -12.3%; in [1] (setting [5]), -0.592%; in [1] (setting [6]), -24.5%; in [1] (setting [7]), -10.7%.
For `COc1ccc(C2CNC(=O)C2)cc1OC1CCCC1` (configuration not stated), the Potency result with CASKI, in the test with Es-2, in the test with HeLa, with Hek293T, in the test on JEG-3 and in the test on OV90 was “inactive” in each case. The Potency entry with PA-1, with SKOV3, in the test on Tov-21-G, in the test with Tov112D and in the test with astro was “inactive” in each case. For the same compound, the activity, negative = cell killing in [1] (setting [8]) is -0.6%; in test [1] (setting [9]), -12.9%; in [1] (setting [10]) it was -16.7%; in test [1] (setting [11]) it was -26.3%.
For the compound `CCc1cccc2c3c([nH]c12)C(CC)(CC(=O)O)OCC3` (configuration not stated), the Potency entry in the test on CASKI, in the test with Es-2, in the test with HeLa, in the test with Hek293T, with JEG-3 and in the test on OV90 was “inactive” each time. Further, the Potency result in the test with PA-1, in the test with SKOV3, in the test on Tov-21-G, in the test with Tov112D and in the test on astro was “inactive” in each case. For the same compound, the activity, negative = cell killing was -7.67% in [1] (setting [4]), -2.3% in test [1] (setting [5]), -23.8% in test [1] (setting [6]) and -25.9% in test [1] (setting [7]).
Turning to `Clc1ccc(C(c2ccccc2Cl)C(Cl)Cl)cc1` (configuration not stated), the Potency result in the test on CASKI, in the test on Es-2, in the test on HeLa, in the test on Hek293T, in the test with JEG-3 and in the test on OV90 was “inactive” each time. Further, the Potency entry in the test with PA-1, in the test on SKOV3, in the test on Tov-21-G and with Tov112D was “inactive” throughout. Also, the activity, negative = cell killing in test [1] (setting [7]) was 32.2%. Further, in test [1] (tumour line A), the Potency was 22.4 µM (active).
For the compound `CC(C)(Oc1ccc(C2CC2(Cl)Cl)cc1)C(=O)O` (configuration not stated), the Potency entry with CASKI, with Es-2, with HeLa, with Hek293T, with JEG-3 and with OV90 was “inactive” each time. The Potency result in the test on PA-1, with SKOV3, in the test with Tov-21-G, in the test with Tov112D and in the test on astro was “inactive” in each case. For the same compound, the activity, negative = cell killing is -9.51% in test [1] (setting [4]), -16.1% in test [1] (setting [5]), -29.3% in test [1] (setting [6]) and 6.66% in test [1] (setting [7]). In addition, the max response in [2] is 27.5%. Besides, the result in test [3] was inactive.
As to `Cc1cn([C@H]2C=C[C@@H](CO)O2)c(=O)[nH]c1=O`, the Potency result in the test with CASKI, in the test on Es-2, in the test with HeLa, in the test with Hek293T, in the test with JEG-3 and in the test with OV90 was “inactive” throughout. Moreover, the Potency result with PA-1, with SKOV3, in the test on Tov-21-G, in the test with Tov112D and in the test on astro was “inactive” throughout. In addition, the activity, negative = cell killing is -6.16% in test [1] (setting [4]), -7.24% in [1] (setting [5]), -20.7% in test [1] (setting [6]) and -21.2% in test [1] (setting [7]). Also, the max response in [2] is 0.921% and -1.01% and -5.21%. In test [3], the compound was called inactive.
In the case of `Cc1ccc(-c2cc(C(F)(F)F)nn2-c2ccc(S(N)(=O)=O)cc2)cc1`, the Potency entry in the test with CASKI, in the test with Es-2, with HeLa, in the test with Hek293T, in the test on JEG-3 and in the test with OV90 was “inactive” throughout. Further, the Potency result in the test with PA-1, in the test with SKOV3, with Tov-21-G, in the test on Tov112D and with astro was “inactive” throughout. For the same compound, the activity, negative = cell killing in test [1] (setting [4]) is 2.4%; in test [1] (setting [7]), 15.9%. Besides, in [1] (tumour line A), the Potency is 8.91 µM (active).
With `CC1(C)O[C@H]2CC(=O)OC[C@]23[C@H]2CC[C@@]4(C)[C@H](c5ccoc5)OC(=O)[C@H]5O[C@]54[C@]2(C)C(=O)C[C@@H]13`, the Potency entry with CASKI, in the test with Es-2, with HeLa, in the test on Hek293T, with JEG-3 and with OV90 was “inactive” throughout. For the same compound, the Potency entry with PA-1, in the test with SKOV3, with Tov-21-G, with Tov112D and with astro was “inactive” throughout. Further, the activity, negative = cell killing in test [1] (setting [4]) was -1.56%; in test [1] (setting [5]), -7.18%; in [1] (setting [6]), -18.9%; in [1] (setting [7]) it was 3.51%.
For `COc1nc(C)nc(Cl)c1NC1=NCCN1`, the Potency entry in the test with CASKI, in the test with Es-2, in the test on HeLa, with Hek293T, in the test on JEG-3 and in the test on OV90 was “inactive” each time. Besides, the Potency entry in the test on PA-1, in the test with SKOV3, in the test on Tov-21-G, in the test on Tov112D and in the test on astro was “inactive” throughout. Further, the activity, negative = cell killing is -9.78% in [1] (setting [8]), -2.98% in test [1] (setting [9]), 12.8% in test [1] (setting [10]) and -26.5% in [1] (setting [11]).
For `CN(C)CCOC(c1ccccc1)c1ccccc1`, the Potency result in the test with CASKI, in the test on Es-2, with HeLa, in the test with Hek293T, with JEG-3 and in the test with OV90 was “inactive” in each case. Further, the Potency result with PA-1, in the test on SKOV3, in the test with Tov-21-G and with Tov112D was “inactive” in each case. The activity, negative = cell killing in [1] (setting [4]) is 0.893%; in test [1] (setting [5]), 1.4%; in test [1] (setting [7]), 1.73% and -22.4%. Further, the Potency in test [1] (tumour line A) is 22.4 µM (active) and 12.6 µM (active). The max response in [2] was 2.67%.
In the case of `O=C1Cc2cc(CCN3CCN(c4nsc5ccccc45)CC3)c(Cl)cc2N1`, the Potency result in the test with CASKI, with Es-2, with HeLa, with Hek293T, in the test with JEG-3 and in the test on OV90 was “inactive” each time. Also, the Potency entry in the test on PA-1, with SKOV3, in the test with Tov-21-G and with Tov112D was “inactive” in each case. For the same compound, the activity, negative = cell killing was -28.8% in test [1] (setting [4]); -18.4% in test [1] (setting [5]); -28.3% and -12.6% in [1] (setting [7]). Moreover, the figures for the Potency in test [1] (tumour line B) and in test [1] (tumour line D) were 17.8 µM (active) and 12.6 µM (active), respectively.
